# Data: PubChem BioAssay (NCI)
# Several values for one entry are separate records, joined by “and”; a condition that tells them apart may be missing. Identical values can stand only once. About 79,000 compounds went through this panel and 15% of them were active in at least one assay; those are over-represented in the sample as a whole. Where a structure was tested more than once in an assay, its records may differ in their call. Activity calls are given as the source filed them. Cut-off read from the data, not from the text of the source: active = growth inhibition above about 70%; inactive = the rest.
# What was measured:
# [1] = NCI Yeast Anticancer Drug Screen. Data for the rad52 strain (AID 147);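 note: 0% = growth of vehicle-treated control cultures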; conditions: S. cerevisiae rad52 mutant growth inhibition, stronger effect = higher value
# Summary of the method: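 The repair-mutant yeast strain was incubated with compounds, then growth was read and inhibition derived relative to vehicle.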
# [2] = NCI Yeast Anticancer Drug Screen. Data for the wt1 strain (AID 149);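 note: 0% = growth of vehicle-treated wt1 cultures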; conditions: S. cerevisiae wt1 strain (SPY 50644) growth inhibition, stronger effect = higher value
# Summary of the method: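 Yeast wt1 strain exposed to compounds; growth inhibition measured relative to vehicle-treated controls.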
# [3] = NCI Yeast Anticancer Drug Screen. Data for the rad50EPP+ strain (AID 151);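 note: 0% = growth of vehicle-treated control cultures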; conditions: S. cerevisiae rad50 mutant strain, stronger effect = higher value
# Summary of the method: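 Vehicle-normalised growth inhibition; rad50EPP+ yeast strain, altered in DNA damage repair, compound-treated.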
# [4] = NCI Yeast Anticancer Drug Screen. Data for the mgt1 strain (AID 153); conditions: S. cerevisiae mgt1 mutant growth inhibition, stronger effect = higher value
# Summary of the method: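 Vehicle-normalized growth inhibition is determined in mgt1 yeast, a strain selected for a defined alteration in DNA repair or cell cycle control.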
# [5] = NCI Yeast Anticancer Drug Screen. Data for the rad50 strain (AID 155);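 note: 0% = growth of vehicle-only cultures of the same strain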; conditions: S. cerevisiae rad50 strain growth inhibition, stronger effect = higher value
# Summary of the method: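 Yeast carrying a defined DNA repair defect were exposed to test compounds, and growth was compared with vehicle-treated controls to give percent inhibition.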
# [6] = NCI Yeast Anticancer Drug Screen. Data for the mec2-1 strain (AID 157); conditions: S. cerevisiae mec2-1 strain, stronger effect = higher value
# Summary of the method: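 Mutant yeast (mec2-1) grown with compound; growth inhibition relative to vehicle control reported.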
# [7] = NCI Yeast Anticancer Drug Screen. Data for the rad14 strain (AID 159);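 note: 0% = growth of vehicle-treated control cultures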; conditions: S. cerevisiae rad14 strain growth inhibition, stronger effect = higher value
# Summary of the method: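 Yeast cells carrying a defined DNA-repair defect were exposed to compounds, and growth inhibition was calculated relative to vehicle-treated control cultures.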
# [8] = NCI Yeast Anticancer Drug Screen. Data for the sgs1 mgt1 strain (AID 161);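 note: 0% = growth of cultures given vehicle only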; conditions: S. cerevisiae sgs1 mgt1 strain, stronger effect = higher value
# Summary of the method: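 Growth of a repair-deficient yeast mutant was monitored after compound treatment and expressed as inhibition relative to vehicle-treated cultures.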
# [9] = NCI Yeast Anticancer Drug Screen. Data for the CLN2oe strain (AID 163);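 note: 0% = growth of vehicle-only control cultures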; conditions: S. cerevisiae CLN2oe strain, stronger effect = higher value
# Summary of the method: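 Compounds are applied to yeast harbouring a defined cell-cycle control change; reduced growth compared with vehicle-treated controls gives the value.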
# [10] = NCI Yeast Anticancer Drug Screen. Data for the cln2 rad14 strain (AID 165);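 note: 0% = growth equal to vehicle treated cultures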; conditions: S. cerevisiae cln2 rad14 strain, stronger effect = higher value
# Summary of the method: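 Readout is yeast growth inhibition versus vehicle-treated controls, using a strain with cln2 and rad14 alterations exposed to compound.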
# [11] = NCI Yeast Anticancer Drug Screen. Data for the bub3 strain (AID 167); conditions: S. cerevisiae bub3 mutant strain, stronger effect = higher value
# Summary of the method: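 Compounds were applied to a genetically altered yeast strain carrying a cell-cycle control defect. Growth inhibition was scored against vehicle-treated controls.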
# [12] = NCI Yeast Anticancer Drug Screen. Data for the wt2 strain (AID 169);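 note: 0% = growth of vehicle-treated yeast cultures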; conditions: S. cerevisiae wt2 strain growth inhibition, stronger effect = higher value
# Summary of the method: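 Against vehicle-treated controls, the growth of yeast exposed to each compound was compared, and the inhibition was recorded.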
# [13] = NCI Yeast Anticancer Drug Screen. Data for the mlh1 strain (AID 171);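 note: 0% = growth of vehicle-treated control cultures of the same strain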; conditions: S. cerevisiae mlh1 strain growth inhibition, stronger effect = higher value
# Summary of the method: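 Measured: yeast growth. Reference: vehicle-treated controls. Organism: strain with a defined alteration affecting DNA damage repair or cell cycle control, treated with compound.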
# [14] = NCI Yeast Anticancer Drug Screen. Data for the sgs1 strain (AID 173);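 note: 0% = growth of vehicle-only control cultures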; conditions: S. cerevisiae sgs1 mutant, stronger effect = higher value
# Summary of the method: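 Each compound was added to cultures of the altered yeast strain. Growth was recorded, and inhibition was derived by comparison with vehicle controls.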
# [15] = NCI Yeast Anticancer Drug Screen. Data for the mlh1 rad18 strain (AID 175); conditions: S. cerevisiae mlh1 rad18 strain growth inhibition, stronger effect = higher value
# Summary of the method: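 Genetically defined yeast (DNA repair-deficient) exposed to compounds; growth inhibition determined relative to vehicle.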
# [16] = NCI Yeast Anticancer Drug Screen. Data for the rad18 strain (AID 177); conditions: S. cerevisiae rad18 mutant growth inhibition, stronger effect = higher value
# Summary of the method: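 Vehicle-treated cultures served as the baseline for scoring compound-induced growth inhibition in DNA-repair-mutant yeast.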
# [17] = at 5.0 µM (retest, dose inferred, filed as 0.5)
# [18] = at 50.0 µM (retest, dose inferred, filed as 5.0)
compound,measurement,setting,value
S=c1sc2c(s1)SCCS2,growth inhibition,[1]; at 1.2 µM,1% (inactive)
same,growth inhibition,[1]; at 3.7 µM,1% (inactive)
same,growth inhibition,[1]; at 11.0 µM,4% (inactive)
same,growth inhibition,[1]; at 33.0 µM,5% (inactive)
same,growth inhibition,[1]; at 100.0 µM,7% (inactive)
same,growth inhibition,[2]; at 1.2 µM,-1% (inactive)
same,growth inhibition,[2]; at 3.7 µM,1% (inactive)
same,growth inhibition,[2]; at 11.0 µM,1% (inactive)
same,growth inhibition,[2]; at 33.0 µM,0% (inactive)
same,growth inhibition,[2]; at 100.0 µM,2% (inactive)
same,growth inhibition,[3]; at 1.2 µM,2% (inactive)
same,growth inhibition,[3]; at 3.7 µM,3% (inactive)
same,growth inhibition,[3]; at 11.0 µM,6% (inactive)
same,growth inhibition,[3]; at 33.0 µM,14% (inactive)
same,growth inhibition,[3]; at 100.0 µM,9% (inactive)
same,growth inhibition,[4]; at 1.2 µM,-2% (inactive)
same,growth inhibition,[4]; at 3.7 µM,-1% (inactive)
same,growth inhibition,[4]; at 11.0 µM,18% (inactive)
same,growth inhibition,[4]; at 33.0 µM,-14% (inactive)
same,growth inhibition,[4]; at 100.0 µM,5% (inactive)
same,growth inhibition,[5]; at 1.2 µM,0% (inactive)
same,growth inhibition,[5]; at 3.7 µM,3% (inactive)
same,growth inhibition,[5]; [17],14% (inactive)
same,growth inhibition,[5]; at 11.0 µM,-16% (inactive)
same,growth inhibition,[5]; at 33.0 µM,5% (inactive)
same,growth inhibition,[5]; [18],49% (inactive)
same,growth inhibition,[5]; at 50.0 µM,13.7% (inactive) and 58.8% (inactive)
same,growth inhibition,[5]; at 100.0 µM,6% (inactive)
same,growth inhibition,[6]; at 1.2 µM,2% (inactive)
same,growth inhibition,[6]; at 3.7 µM,2% (inactive)
same,growth inhibition,[6]; [17],-11% (inactive)
same,growth inhibition,[6]; at 11.0 µM,-1% (inactive)
same,growth inhibition,[6]; at 33.0 µM,-2% (inactive)
same,growth inhibition,[6]; [18],23% (inactive)
same,growth inhibition,[6]; at 50.0 µM,5.65% (inactive) and 50% (inactive)
same,growth inhibition,[6]; at 100.0 µM,0% (inactive)
same,growth inhibition,[7]; at 1.2 µM,1% (inactive)
same,growth inhibition,[7]; at 3.7 µM,-4% (inactive)
same,growth inhibition,[7]; at 11.0 µM,-2% (inactive)
same,growth inhibition,[7]; at 33.0 µM,-1% (inactive)
same,growth inhibition,[7]; at 100.0 µM,5% (inactive)
same,growth inhibition,[8]; [17],-8% (inactive)
same,growth inhibition,[8]; [18],54% (inactive)
same,growth inhibition,[8]; at 50.0 µM,-2% (inactive) and 75.5% (active)
same,growth inhibition,[9]; at 1.2 µM,0% (inactive)
same,growth inhibition,[9]; at 3.7 µM,0% (inactive)
same,growth inhibition,[9]; at 11.0 µM,-2% (inactive)
same,growth inhibition,[9]; at 33.0 µM,-4% (inactive)
same,growth inhibition,[9]; at 100.0 µM,0% (inactive)
same,growth inhibition,[10]; [17],-14% (inactive)
same,growth inhibition,[10]; [18],32% (inactive)
same,growth inhibition,[10]; at 50.0 µM,7.95% (inactive) and 60.4% (inactive)
same,growth inhibition,[11]; at 1.2 µM,1% (inactive)
same,growth inhibition,[11]; at 3.7 µM,2% (inactive)
same,growth inhibition,[11]; [17],-20% (inactive)
same,growth inhibition,[11]; at 11.0 µM,6% (inactive)
same,growth inhibition,[11]; at 33.0 µM,5% (inactive)
same,growth inhibition,[11]; [18],49% (inactive)
same,growth inhibition,[11]; at 50.0 µM,20.4% (inactive) and 64.8% (inactive)
same,growth inhibition,[11]; at 100.0 µM,4% (inactive)
same,growth inhibition,[12]; at 1.2 µM,1% (inactive)
same,growth inhibition,[12]; at 3.7 µM,2% (inactive)
same,growth inhibition,[12]; at 11.0 µM,2% (inactive)
same,growth inhibition,[12]; at 33.0 µM,3% (inactive)
same,growth inhibition,[12]; at 100.0 µM,4% (inactive)
same,growth inhibition,[13]; at 1.2 µM,1% (inactive)
same,growth inhibition,[13]; at 3.7 µM,-2% (inactive)
same,growth inhibition,[13]; at 11.0 µM,5% (inactive)
same,growth inhibition,[13]; at 33.0 µM,1% (inactive)
same,growth inhibition,[13]; at 100.0 µM,3% (inactive)
same,growth inhibition,[14]; at 1.2 µM,-1% (inactive)
same,growth inhibition,[14]; at 3.7 µM,-1% (inactive)
same,growth inhibition,[14]; at 11.0 µM,0% (inactive)
same,growth inhibition,[14]; at 33.0 µM,0% (inactive)
same,growth inhibition,[14]; at 100.0 µM,3% (inactive)
same,growth inhibition,[15]; [17],46% (inactive)
same,growth inhibition,[15]; [18],59% (inactive)
same,growth inhibition,[15]; at 50.0 µM,20.8% (inactive) and 57.5% (inactive)
same,growth inhibition,[16]; at 1.2 µM,-4% (inactive)
same,growth inhibition,[16]; at 3.7 µM,-3% (inactive)
same,growth inhibition,[16]; at 11.0 µM,-2% (inactive)
same,growth inhibition,[16]; at 33.0 µM,-15% (inactive)
same,growth inhibition,[16]; at 100.0 µM,6% (inactive)
